Laboratory results as given in PMC11062922 (Nature Chemical Biology, 2023).
Where two headings read alike, the source gives them in different places.

Columns and labels:
Set-up in all cases: species or system human, MV4-11 + K-562 + COLO205 + SK-N-BE2 + OVCAR-8
NTRK1 = settings: read-out: apparent Kd, n = 1
PRKCI = settings: read-out: apparent Kd, n = 1
CDK10 = settings: read-out: apparent Kd, n = 1
CSNK1G1 = settings: read-out: apparent Kd, n = 1
MAP2K5 = settings: read-out: apparent Kd, n = 1
MERTK = settings: read-out: apparent Kd, compound concentrations: 100 nM and 1000 nM (sheet 'Samples'), n = 1
TAOK1 = settings: read-out: apparent Kd, n = 1
AKT1 = settings: read-out: apparent Kd, n = 1
PI4KA = settings: read-out: apparent Kd, n = 1
NQO1 = settings: read-out: apparent Kd, n = 1
STRADA = settings: read-out: apparent Kd, n = 1
IKBKE = settings: read-out: apparent Kd, n = 1
PIM1 = settings: read-out: apparent Kd, n = 1
MAPK1 = settings: read-out: apparent Kd, compound concentrations: 100 nM and 1000 nM (sheet 'Samples'), n = 1
RPS6KA5 = settings: read-out: apparent Kd, n = 1
IRAK1 = settings: read-out: apparent Kd; compound concentrations:100 nM and 1000 nM (sheet 'Samples'); n = 1
PRKDC = settings: read-out: apparent Kd, n = 1
[1] = compound concentrations:100 nM and 1000 nM (sheet 'Samples')

**Q.** Which results are given for `Cl.Cl.NC(CNC(=O)c1cc(Br)c(-c2ccnc3[nH]ccc23)s1)c1ccccc1.NC(CNC(=O)c1cc(Br)c(-c2ccnc3[nH]ccc23)s1)c1ccccc1` (centres unmarked) [GSK1322949A]?
**A.** potency estimated from few doses (NTRK1; compound concentrations: 100 nM and 1000 nM (sheet 'Samples'), CATDS: 2.41440168152992E-2): 2140 nM; potency estimated from few doses (PRKCI; compound concentrations: 100 nM and 1000 nM (sheet 'Samples'), CATDS: 2.43099453780894E-2): 2100 nM

**Q.** `O=C(O)C(F)(F)F.O=C(O)C(F)(F)F.O=c1[nH]ccc2nc(N[C@@H]3CCCNC3)nc(Nc3ccc(S(=O)(=O)N4CCOCC4)cc3)c12.O=c1[nH]ccc2nc(N[C@@H]3CCCNC3)nc(Nc3ccc(S(=O)(=O)N4CCOCC4)cc3)c12` [GSK2177277A] was tested. Which potency estimated from few doses (CDK10; compound concentrations: 100 nM and 1000 nM (sheet 'Samples'), CATDS: 2.6189541098699299E-2) did it give?
**A.** 32 nM

**Q.** What about the potency estimated from few doses (CSNK1G1; compound concentrations: 100 nM and 1000 nM (sheet 'Samples'), CATDS: 7.1909422101758503E-3) of the same molecule?
**A.** 882 nM

**Q.** What about the potency estimated from few doses (MAP2K5; compound concentrations: 100 nM and 1000 nM (sheet 'Samples'), CATDS: 1.4569473169207601E-2) of the same molecule?
**A.** 103 nM

**Q.** What about the potency estimated from few doses (MERTK; CATDS: 1.1592861489919001E-2) of the same molecule?
**A.** 181 nM

**Q.** What about the potency estimated from few doses (TAOK1; compound concentrations: 100 nM and 1000 nM (sheet 'Samples'), CATDS: 1.8448588679872001E-2) of the same molecule?
**A.** 61.9 nM

**Q.** For `CCn1c(-c2nonc2N)nc2c(C#CC(C)(C)O)nc(O[C@@H](CN)c3ccccc3)cc21.O=C(O)C(F)(F)F` [GSK1007102B], which potency estimated from few doses (AKT1; [1]) is on record?
**A.** 1120 nM

**Q.** Which potency estimated from few doses (PI4KA; compound concentrations: 100 nM and 1000 nM (sheet 'Samples'), CATDS: 3.4236292814805502E-2) does the source give for `NCC(NC(=O)c1cc(-c2cn[nH]c2)c(-c2ccnc3[nH]ccc23)s1)c1ccccc1.NCC(NC(=O)c1cc(-c2cn[nH]c2)c(-c2ccnc3[nH]ccc23)s1)c1ccccc1.O=C(O)C(F)(F)F.O=C(O)C(F)(F)F` (centres unmarked) [GSK1325775A] here?
**A.** 1310 nM

**Q.** Which potency estimated from few doses (MAP2K5; [1]) does the source give for `Cc1cccc(Nc2nc(N[C@H]3CCNC3)ncc2C(N)=O)c1.Cl` [GSK2197149A] here?
**A.** 1170 nM

**Q.** What about the potency estimated from few doses (PI4KA; [1]) of the same molecule?
**A.** 1420 nM

**Q.** Which potency estimated from few doses (NQO1; [1]) does the source give for `CNCc1ccc(-c2cc(-c3nc(-c4ccc(S(=O)(=O)C(C)C)cc4)cnc3N)on2)cc1` [VE-822] here?
**A.** 1090 nM

**Q.** Which potency estimated from few doses (CSNK1G1; [1]) does the source give for `CNc1cc(-c2ccc3c(N)n[nH]c3c2)nc(N)n1` [GSK2224810A] here?
**A.** 2200 nM

**Q.** What about the potency estimated from few doses (NQO1; [1]) of the same molecule?
**A.** 1440 nM

**Q.** For `O=C(O)C(F)(F)F.O=c1[nH]ccc2nc(N[C@@H]3CCNC3)nc(Nc3cc(Cl)cc(Cl)c3)c12` [GSK2188764A], which potency estimated from few doses (MAP2K5; [1]) is on record?
**A.** 207 nM

**Q.** With `COc1cc[nH]c1/C=C1\C(=O)Nc2ccc(F)c(C#CC3(O)CCNCC3)c21.Cl` [RO0282986-001] as the molecule, how does the potency estimated from few doses (NTRK1; compound concentrations: 100 nM and 1000 nM (sheet 'Samples'), CATDS: 9.7350807133640294E-3) read?
**A.** 1470 nM

**Q.** What about the potency estimated from few doses (STRADA; compound concentrations: 100 nM and 1000 nM (sheet 'Samples'), CATDS: 9.4665319729240003E-3) of the same molecule?
**A.** 1660 nM

**Q.** What does the source list for `CCn1c(-c2cccnc2O)nc2cnccc21` [SB-736715]?
**A.** potency estimated from few doses (AKT1; compound concentrations: 100 nM and 1000 nM (sheet 'Samples'), CATDS: 1.3570938887082299E-2): 1610 nM; potency estimated from few doses (CSNK1G1; compound concentrations: 100 nM and 1000 nM (sheet 'Samples'), CATDS: 1.6371117072737501E-2): 1080 nM; potency estimated from few doses (IKBKE; compound concentrations: 100 nM and 1000 nM (sheet 'Samples'), CATDS: 1.31503893194051E-2): 1730 nM; potency estimated from few doses (PI4KA; compound concentrations: 100 nM and 1000 nM (sheet 'Samples'), CATDS: 1.5744300181729402E-2): 1170 nM; potency estimated from few doses (PIM1; compound concentrations: 100 nM and 1000 nM (sheet 'Samples'), CATDS: 1.79844140695006E-2): 909 nM; potency estimated from few doses (PRKCI; compound concentrations: 100 nM and 1000 nM (sheet 'Samples'), CATDS: 1.2421041550088101E-2): 2000 nM

**Q.** With `c1cnn2ncc(-c3ccnc(Nc4ccc5c(c4)OCCO5)n3)c2c1` [GW806290X] as the molecule, how does the potency estimated from few doses (AKT1; compound concentrations: 100 nM and 1000 nM (sheet 'Samples'), CATDS: 2.02119935433384E-2) read?
**A.** 1930 nM

**Q.** And the potency estimated from few doses (NQO1; compound concentrations: 100 nM and 1000 nM (sheet 'Samples'), CATDS: 2.4144843754049801E-2)?
**A.** 1040 nM

**Q.** Which results are given for `O=C(O)C(F)(F)F.O=c1[nH]ccc2nc(N[C@@H]3CCNC3)nc(Nc3ccc4c(c3)S(=O)(=O)CC4)c12` [GSK2181306A]?
**A.** potency estimated from few doses (CDK10; compound concentrations: 100 nM and 1000 nM (sheet 'Samples'), CATDS: 1.0545767640912401E-2): 729 nM; potency estimated from few doses (CSNK1G1; compound concentrations: 100 nM and 1000 nM (sheet 'Samples'), CATDS: 8.6672996654843307E-3): 1380 nM; potency estimated from few doses (MAP2K5; compound concentrations: 100 nM and 1000 nM (sheet 'Samples'), CATDS: 1.2089918500056101E-2): 509 nM; potency estimated from few doses (MAPK1; CATDS: 9.4433771330179501E-3): 1020 nM; potency estimated from few doses (RPS6KA5; compound concentrations: 100 nM and 1000 nM (sheet 'Samples'), CATDS: 8.4236521656491804E-3): 1550 nM

**Q.** Which potency estimated from few doses (TAOK1; [1]) does the source give for `NC(=O)c1cc(-c2ccccc2)cc2c(C3CCNCC3)c[nH]c12` [GSK301362A] here?
**A.** 1500 nM

**Q.** `CC(C)Oc1ccc2c(-c3ccnc(Nc4ccc(N5CCN(C)CC5)cc4)n3)cnn2n1` [GW696155X] was tested. Which potency estimated from few doses (IKBKE; [1]) did it give?
**A.** 343 nM

**Q.** What about the potency estimated from few doses (IRAK1) of the same molecule?
**A.** 769 nM

**Q.** What about the potency estimated from few doses (TAOK1; [1]) of the same molecule?
**A.** 1580 nM

**Q.** For `Cc1cc(NC(=O)c2cccc(NC(=O)/C=C/CN(C)C)c2)ccc1Nc1nccc(-c2cccnc2)n1` [JNK-IN-7], which potency estimated from few doses (CDK10; [1]) is on record?
**A.** 844 nM

**Q.** And the potency estimated from few doses (IRAK1)?
**A.** 111 nM

**Q.** What does the source list for `CCC(CC)(CC)n1cnc2c(N)ncnc21` [SKF-97620]?
**A.** potency estimated from few doses (MAPK1; CATDS: 2.7105315036477701E-2): 1350 nM; potency estimated from few doses (PI4KA; compound concentrations: 100 nM and 1000 nM (sheet 'Samples'), CATDS: 3.8493630683817899E-2): 553 nM; potency estimated from few doses (PRKDC; compound concentrations: 100 nM and 1000 nM (sheet 'Samples'), CATDS: 3.7580559894827101E-2): 583 nM; potency estimated from few doses (STRADA; compound concentrations: 100 nM and 1000 nM (sheet 'Samples'), CATDS: 2.3464375070220901E-2): 2220 nM

**Q.** Which potency estimated from few doses (NTRK1; [1]) does the source give for `COc1cc[nH]c1/C=C1\C(=O)Nc2ccc(F)c(C#C[C@@H](O)[C@@H](N)[C@@H](C)O)c21` [RO0283120-000] here?
**A.** 1430 nM

**Q.** What about the potency estimated from few doses (STRADA; [1]) of the same molecule?
**A.** 2010 nM

**Q.** How did the potency estimated from few doses (PRKCI; [1]) turn out when `Nc1nccc(-c2ccc3c(N)n[nH]c3c2)n1` [GSK1034945A] was run?
**A.** 1240 nM

**Q.** What does the source list for `Nc1nc(-c2ccc3c(N)n[nH]c3c2)cc(N2CCCC(NC(=O)c3ccccc3)C2)n1` (centres unmarked) [GSK2286775B]?
**A.** potency estimated from few doses (IKBKE; [1]): 298 nM; potency estimated from few doses (NQO1; [1]): 1370 nM

**Q.** `CN[C@H](C#Cc1c(F)ccc2c1/C(=C/c1[nH]ccc1OC)C(=O)N2)CO.Cl` [RO0283049-001] was tested. Which potency estimated from few doses (NTRK1; compound concentrations: 100 nM and 1000 nM (sheet 'Samples'), CATDS: 2.3877325037377599E-2) did it give?
**A.** 949 nM

**Q.** For `COc1cc[nH]c1/C=C1\C(=O)Nc2ccc([N+](=O)[O-])c(N3CC[C@@H](O)C3)c21` [RO0504985-000], which potency estimated from few doses (NTRK1; compound concentrations: 100 nM and 1000 nM (sheet 'Samples'), CATDS: 3.6845933962960403E-2) is on record?
**A.** 886 nM

**Q.** Which potency estimated from few doses (PIM1; [1]) does the source give for `CCn1c(-c2nonc2N)nc2cncc(C(=O)N3CC[C@H](N)C3)c21.Cl` [SB-772077-B] here?
**A.** 30.8 nM

**Q.** And the potency estimated from few doses (PRKCI; [1])?
**A.** 606 nM

**Q.** And the potency estimated from few doses (RPS6KA5; [1])?
**A.** 48.3 nM

**Q.** How did the potency estimated from few doses (RPS6KA5; [1]) turn out when `Cl.Cl.NC[C@H](CC1CCCCC1)NC(=O)c1ccc(-c2ccnc3[nH]ccc23)s1.NC[C@H](CC1CCCCC1)NC(=O)c1ccc(-c2ccnc3[nH]ccc23)s1` [GSK1581428A] was run?
**A.** 1340 nM

**Q.** `Cl.Cl.NCC(NC(=O)c1cc(-c2ccnc3[nH]ccc23)cs1)c1ccccc1.NCC(NC(=O)c1cc(-c2ccnc3[nH]ccc23)cs1)c1ccccc1` (centres unmarked) [GSK1229959A] was tested. Which potency estimated from few doses (RPS6KA5; compound concentrations: 100 nM and 1000 nM (sheet 'Samples'), CATDS: 1.83168013487864E-2) did it give?
**A.** 1240 nM

**Q.** With `CCn1c(-c2nonc2N)nc2cncc(Br)c21` [SB-738004] as the molecule, how does the potency estimated from few doses (PRKCI; [1]) read?
**A.** 483 nM

**Q.** With `Cn1cc(C2=C(c3c(S(C)=O)n(C)c4ccccc34)C(=O)NC2=O)c2ccccc21` (centres unmarked) [RO0317379-000] as the molecule, how does the potency estimated from few doses (MERTK; CATDS: 0.152685994301652) read?
**A.** 590 nM

**Q.** For `Cc1occc1-c1nc(N)c(OC[C@@H](N)Cc2c[nH]c3ccccc23)cc1-c1cc2c(C)n[nH]c2cn1` [GSK1660450B], which potency estimated from few doses (CSNK1G1; [1]) is on record?
**A.** 1340 nM

**Q.** And the potency estimated from few doses (PIM1; [1])?
**A.** 92.7 nM

**Q.** And the potency estimated from few doses (TAOK1; [1])?
**A.** 12 nM

**Q.** Which potency estimated from few doses (AKT1; [1]) does the source give for `Cc1cccc(-c2cc(-c3c[nH]nc3-c3ccccn3)ccn2)c1` [GW679395X] here?
**A.** 1770 nM

**Q.** And the potency estimated from few doses (PRKDC; [1])?
**A.** 1130 nM
